Rows were chosen to be rich in hits. Some 13% of all compounds tested hit in one or more screens of this group.
LASV entry inh: inhibitors of Lassa virus binding or cell entry; Lassa virus pseudotype entry inhibition, cell reporter; Potency, µM (series often up to 37.9 µM), most hits filed as inhibitors; 300,000 tested, 1.2% active; calls by dose curve; tested in HEK293 cells; note: nearly all actives have a fitted effect of over 50% in size
HCV inh: HCV inhibition. Huh7.5.1 HCVcc-Cre infection, luciferase reporter, 44 h. Potency, µM (doses to about 41.8 µM), usual class: inhibitors. 340,000 tested, 3.4% active. AID 651820; active = well fitted inhibition curve with a large enough effect; inconclusive = small, poorly fitted or top-dose-only effect, or another doubt; inactive = no such curve, though single readings can be large or run the other way
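1,000 cells/well; 4 h culture; + compound; + HCVcc-Cre (~0.5 moi); 44 h; luciferase substrate, RT 15 min; read 15 sec.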
Shiga inhibitor: inhibitors of Shiga toxin in Vero cells. Vero cells, Shiga toxin protein synthesis inhibition reporter. inhibition, % at 38.7 µM. 290,000 tested, 9.2% active; in the data active = inhibition mostly above about 28%, no sharp cut-off; inactive = mostly below about 43%
FMDV antiviral: antivirals against foot and mouth disease virus | FMDV antiviral cell-based qHTS | Potency, µM (doses to about 57.9 µM), actives largely listed as inhibitors | 410,000 tested, 1.2% active; calls by dose curve; tested in HEK293T cells; note: read-out not given here; nearly all actives have a fitted effect of over 45% in size
Marburg entry inh: blocks Marburg virus binding to or entry into cells. Marburg virus pseudotyped entry inhibition, cell reporter. Potency, µM (titrated, usually from 37.8 µM), most hits filed as inhibitors. 300,000 tested, 1.8% active; calls by dose curve; tested in HEK293 cells
Cycloheximide cs: affects cycloheximide protein synthesis inhibition readout, counter-screen | AID 2314 | cell reporter, cycloheximide protein synthesis inhibition counterscreen | 300,000 tested, 12% active | max response, %; in the data active = max response mostly above about 13%, no sharp cut-off; inactive = mostly below about 14%; note: read at 38.3 µM for the half of the compounds with a filed dose
Each line names hits and unclear results; the compound was inactive in the other large screens.

CC(NC(=O)c1sc2cc([N+](=O)[O-])ccc2c1Cl)C(C)(C)C (stereo not drawn)	none
Cc1ccnc(NC(=O)C2(c3cccs3)CCOCC2)c1	none
O=c1[nH]c(=S)[nH]c2c1C(c1ccc(F)cc1)OC(CCOCc1ccccc1)C2 (stereo not drawn)	none (no result: LASV entry inh, HCV inh, Shiga inhibitor, Marburg entry inh, Cycloheximide cs)
Cc1ccc(C)c(NC(=O)N2CCN3CCCCC3C2)c1 (stereo not drawn)	none (no result: HCV inh, Shiga inhibitor, Marburg entry inh, Cycloheximide cs)
C/C(=N\NS(=O)(=O)c1ccc(C)c([N+](=O)[O-])c1)c1ccc2c(c1)OCO2	Cycloheximide cs 27 (no result: LASV entry inh, Marburg entry inh)
O=[N+]([O-])c1ccc(N/N=C2\CC3CC=CC23)cc1 (stereo not drawn)	HCV inh 22µM, Shiga inhibitor 82, Cycloheximide cs 42 (no result: LASV entry inh, Marburg entry inh)
CC1(C)C(=O)Nc2ccccc2N1C(=O)COC(=O)c1cccc(O)c1	FMDV antiviral inconclusive (no result: LASV entry inh, Shiga inhibitor, Marburg entry inh, Cycloheximide cs)
Cc1cc(C)c2nc(C(F)(F)F)nc(N3CCN(C(=O)c4ccco4)CC3)c2c1	HCV inh 13µM, FMDV antiviral inconclusive
Cc1nn(-c2ccccc2)c2sc(C(=O)NC3CC3)cc12	LASV entry inh inconclusive, HCV inh 13µM, Shiga inhibitor 81, Cycloheximide cs 52
O=C(NCc1ccco1)c1ccc(COc2cc(Cl)ccc2Cl)cc1	HCV inh inconclusive, Shiga inhibitor 69.2, Cycloheximide cs 23.9
C/C(=N\NC(=O)c1c(C)nc2ccccn12)c1ccco1	Shiga inhibitor 42.2, Cycloheximide cs 32.1
COc1ccc(-c2cc3ccc(O)c(CN4CCCCC4C)c3oc2=O)cc1OC (stereo not drawn)	none (no result: HCV inh, Shiga inhibitor, Marburg entry inh, Cycloheximide cs)
Cc1ccc(CSC2=Nc3ccccc3C3=NC(=O)CN23)cc1	LASV entry inh inconclusive, HCV inh 7.9µM, Marburg entry inh inconclusive
O=C(Nc1cccc(-c2nc3ncccc3o2)c1)c1ccc(-c2cccc(Cl)c2Cl)o1	FMDV antiviral 11µM (no result: HCV inh, Shiga inhibitor, Cycloheximide cs)
COC(=O)c1c(NC(=O)CN2CCC3(O)CCCCC3C2c2cc(OC)ccc2OC)sc(C)c1C (stereo not drawn)	LASV entry inh 7.9µM, HCV inh inconclusive, FMDV antiviral inconclusive, Marburg entry inh 15µM
CC(C)n1nc(C(=O)Nc2cccc(S(=O)(=O)NCc3ccco3)c2)c2ccccc2c1=O	HCV inh inconclusive, Cycloheximide cs 17.0 (no result: LASV entry inh, Marburg entry inh)
CC(C)(C)c1cccc(Cn2nnc3ccccc32)c1O	HCV inh inconclusive (no result: LASV entry inh, Shiga inhibitor, Marburg entry inh, Cycloheximide cs)
O=C(NCCC1CCCCN1S(=O)(=O)c1ccc(F)cc1)C(=O)NCc1ccccn1 (stereo not drawn)	none (no result: Shiga inhibitor, Cycloheximide cs)
CC(C)n1c(SC2CCOC2=O)nc2ccccc21 (stereo not drawn)	none
CCC(C(=O)Nc1ccc2c(c1)OCCO2)n1nnc2ccccc2c1=O (stereo not drawn)	Shiga inhibitor 66, Cycloheximide cs 59 (no result: LASV entry inh, Marburg entry inh)
COCCCNC(=S)NNC(=S)Nc1ccc(OC)cc1	none (no result: LASV entry inh, Marburg entry inh)
Cc1c(C(=O)NCCc2ccccc2)oc2ccccc12	LASV entry inh inconclusive, Shiga inhibitor 75, Marburg entry inh 6.3µM, Cycloheximide cs 29
Cc1ccc(-c2nc(S(=O)(=O)c3ccccc3)c(SCC(=O)NC3CCCCC3)o2)cc1	LASV entry inh inconclusive (no result: HCV inh, Shiga inhibitor, Cycloheximide cs)
CC1=CC2=NC(=O)/C(=C\c3ccc(-c4ccc(Cl)cc4)o3)C(=N)N2O1	Cycloheximide cs 18 (no result: FMDV antiviral)
COc1ccc(/C=N/Nc2nc(Nc3ccccc3)nc(N3CCCCC3)n2)c(OC)c1	Marburg entry inh inconclusive
Cc1cccc(NC(=S)N(Cc2cccs2)Cc2cc3cc(C)ccc3[nH]c2=O)c1	Marburg entry inh inconclusive
CC(C)C(=O)Nc1sc2c(c1C(N)=O)CCN(Cc1ccccc1)C2	FMDV antiviral inconclusive (no result: LASV entry inh, Marburg entry inh)
Cn1c(SCn2nnc3ccccc3c2=O)nc2ccccc2c1=O	none (no result: LASV entry inh, HCV inh, FMDV antiviral, Marburg entry inh)
CCOc1ccccc1CNC(=O)CNC(=O)c1cccs1	none (no result: LASV entry inh, Marburg entry inh)
Cc1cc(NC(=O)COc2ccc(C(C)(C)C)cc2)no1	Shiga inhibitor 49.8, Cycloheximide cs 31.7
CCOC(=O)c1c(NC(=O)CCN2CCOCC2)sc(C)c1-c1ccccc1	LASV entry inh 3.2µM, HCV inh 25µM, FMDV antiviral inconclusive, Marburg entry inh inconclusive
COc1cccc(CNC(=O)CCCn2nc(C)c3c(C)n(-c4ccc(C)cc4)nc3c2=O)c1OC	HCV inh 13µM, FMDV antiviral inconclusive
COC(=O)COc1ccc(C(=O)OC)cc1	HCV inh inconclusive, Marburg entry inh inconclusive
COc1ccc(-c2ccc(=O)n(Cc3cccc([N+](=O)[O-])c3)n2)cc1	HCV inh 11µM, FMDV antiviral inconclusive (no result: LASV entry inh, Marburg entry inh)
Cc1cc(NC(=O)CSCC(=O)Nc2nc3c(C)cccc3s2)no1	HCV inh inconclusive (no result: Shiga inhibitor, Cycloheximide cs)
CCC1CCCCN1C(=O)CSc1nnc(-c2ccc3c(c2)OCCO3)o1 (stereo not drawn)	Marburg entry inh inconclusive, Cycloheximide cs 27

Screens deposited in PubChem by National Center for Advancing Translational Sciences (NCATS).
